Hits are enriched below; roughly 11% of the tested compounds scored in any of these assays.
Vaccinia Venus: vaccinia inhibition (Venus reporter); Vaccinia virus Venus reporter expression, fluorescence; Potency, µM (titrated, usually from 36.5 µM), usual class: inhibitors; 330,000 compounds, 0.46% hits; AID 720580; calls by dose curve; tested in A549 cells; note: nearly all actives have a fitted effect of over 30% in size
HCV inhibitor: HCV inhibition. Huh7.5.1 HCVcc-Cre infection, luciferase reporter, 44 h. Potency, µM (highest dose often 41.8 µM), hits mostly inhibitors. 340,000 compounds, 3.4% hits
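Cells (1,000/well) were plated 4 h before compound, then infected with HCVcc-Cre virus (~0.5 moi). After 44 h further culture, infection was read as luciferase luminescence following a 15 min substrate incubation at room temperature.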
NS1 function inh: inhibitors of influenza NS1 protein function. Potency, µM (doses to about 46.1 µM). 270,000 compounds, 0.4% hits; calls by dose curve; note: actives are rising curves; nearly all actives have a fitted effect of over 50% in size
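Read-out: OD600 growth recovery of NS1-expressing budding yeast. Cells grown overnight at 30C in -URA glucose medium, washed, resuspended and diluted 1:100 in 2% galactose assay medium, pH 6.0. Same strain lacking NS1 served as positive control.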
VACV mCherry inh: inhibitors of vaccinia virus infection (mCherry reporter signal); Vaccinia virus mCherry reporter infection, fluorescence; 310,000 compounds, 0.63% hits; Potency, µM (highest dose often 36.5 µM), actives largely listed as inhibitors; calls by dose curve; tested in A549 cells; note: nearly all actives have a fitted effect of over 35% in size
Pf growth 48h: inhibits P. falciparum growth in the first generation, 48 h; P. falciparum luciferase growth in erythrocytes, 48 h; Potency, µM (series often up to 28.7 µM), usual class: inhibitors; 310,000 compounds, 5.9% hits
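Luciferase-expressing parasites in RBCs, 2% Hct / 0.1% parasitemia final; RPMI 1640 + 0.5% Albumax; 37 C, 5% CO2, one generation; luminescence read-out, lower signal = inhibition.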
Pf growth 96h: P. falciparum growth inhibition at 96 hour, primary screen for plastid delayed-death inhibitors; P. falciparum luciferase reporter growth, 96 h; Potency, µM (series often up to 28.7 µM), usual class: inhibitors; 320,000 compounds, 6.9% hits; AID 504834
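P. falciparum expressing integrated firefly luciferase, in erythrocytes at 2% hematocrit, 0.05% parasitemia, incubated with compounds 96 h at 37 C, 5% CO2. Growth inhibition read as loss of luminescence; two-generation exposure targets delayed-death apicoplast inhibitors.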
Of the large screens only hits and unclear results are named; the others gave an inactive call. Unless noted, calls come from the whole dose curve; as a rule, active = well fitted inhibition curve with a large enough effect; inconclusive = small, poorly fitted or top-dose-only effect, or another doubt; inactive = no such curve, though single readings can be large or run the other way.

COC(=O)c1ccc(/C=N/Nc2nc(-c3ccccc3)cs2)cc1	none
CCc1ccc(NC(=O)NNC(=O)CCc2ccccc2)cc1	Pf growth 96h inconclusive
CCOC(=O)c1cnc2ccc(OC)cc2c1NCc1ccccc1	HCV inhibitor inconclusive, Pf growth 48h 11.7µM, Pf growth 96h inconclusive
CC1CCN(c2nc3c(c(=O)[nH]c(=O)n3C)n2Cc2ccccc2Cl)CC1	Pf growth 96h 9.28µM
O=C(NCCc1cccc(C(F)(F)F)c1)C1CCC(=O)N(Cc2ccc(Cl)cc2)C1 (stereo not drawn)	Pf growth 48h inconclusive, Pf growth 96h inconclusive
C#CCOCCOCCOCCNc1nc(N2CCN(C(=O)[C@H](C)n3cc(CCCN=C(N)N)nn3)CC2)nc(N2CCN(C(=O)[C@H](C)n3cc(CCCN=C(N)N)nn3)CC2)n1	Pf growth 48h inconclusive, Pf growth 96h 0.74µM
OCCN1CCN(CCCN2c3ccccc3Sc3ccc(C(F)(F)F)cc32)CC1	Vaccinia Venus inconclusive, HCV inhibitor inconclusive, Pf growth 48h 5.2µM, Pf growth 96h 1.9µM
Cc1ccc(S(=O)(=O)N2CCCCC2)cc1NS(=O)(=O)c1ccc(Cl)c(C(=O)O)c1	none (no result: NS1 function inh)
CCN1C(=O)[C@@H]2[C@@H](c3ccc(-c4ccc(C(C)=O)cc4)cc3)N3CCCC[C@@]3(C(=O)OC)[C@@H]2C1=O	HCV inhibitor inconclusive, Pf growth 48h 10µM, Pf growth 96h 12µM (no result: NS1 function inh)
COCCCNC(=S)N1CCC(C(=O)c2ccc(Cl)cc2)CC1	Vaccinia Venus inconclusive, HCV inhibitor 4µM, Pf growth 96h inconclusive
O=C1c2ccccc2C(=O)N1CC(=O)N1c2ccccc2Sc2ccc(C(F)(F)F)cc21	none
COc1ccc(C(c2nnnn2C2CCCCC2)N2CCC3(CC2)C(=O)NCN3c2ccccc2)cc1 (stereo not drawn)	none (no result: HCV inhibitor, NS1 function inh, Pf growth 48h, Pf growth 96h)
Cc1c(NC(=O)Nc2cccc(Cl)c2)c(=O)n(-c2ccccc2)n1C	Pf growth 96h inconclusive (no result: Vaccinia Venus, VACV mCherry inh, Pf growth 48h)
O=C(C[n+]1cccc2ccccc21)c1ccc([N+](=O)[O-])cc1	HCV inhibitor 11µM, Pf growth 48h inconclusive, Pf growth 96h inconclusive (no result: NS1 function inh)
Cc1cc(C)cc(-n2c(C)cc(/C=N/NC(=O)c3cccc([N+](=O)[O-])c3C)c2C)c1	Vaccinia Venus inconclusive, HCV inhibitor 3.98µM, Pf growth 96h 11.7µM (no result: VACV mCherry inh, Pf growth 48h)
CC1(C)Cc2c(cnn2-c2ccccc2)C(NC(=O)CCc2ccncc2)C1 (stereo not drawn)	none
O=C(c1cc2cc3ccc(Cl)cc3nc2o1)N1CCCCCC1	none
COc1ccccc1NC(=S)N1CCN(C/C=C/c2ccccc2)CC1	Pf growth 96h inconclusive
OCCn1c(CSc2nnc(-c3ccco3)n2-c2ccccc2)nc2ccc(Cl)cc21	Pf growth 48h 11.7µM (no result: Vaccinia Venus, VACV mCherry inh, Pf growth 96h)
C#CCN1c2ccccc2Sc2cccnc21	HCV inhibitor inconclusive, Pf growth 48h 0.33µM, Pf growth 96h 0.12µM
Cc1cc(C)n(CC(=O)Nc2ccccc2)n1	none (no result: Vaccinia Venus, VACV mCherry inh)
C[C@@]12C(=O)Nc3cc(Cl)ccc3C(=O)N1[C@H]1c3cc(Br)ccc3OC[C@@H]1[C@@H]2c1ccccc1	HCV inhibitor 10µM, Pf growth 48h 9.3µM, Pf growth 96h 9.3µM (no result: NS1 function inh)
CN(C)N=Nc1ccc(S(=O)(=O)NC(=O)Cc2ccccc2)cc1	none
COc1c2c(cc3oc(=O)ccc13)OC(C)(C)C=C2	HCV inhibitor inconclusive, Pf growth 96h 0.0047µM
Cc1occc1C(=O)NNC(=O)NC12CC3CC(CC(C3)C1)C2	none (no result: Pf growth 96h)
CCOc1cc(/C=N\Nc2ncc(F)c(N3CCOCC3)n2)ccc1Oc1nc(Cl)ncc1F	HCV inhibitor 10µM, Pf growth 48h 1.7µM, Pf growth 96h 1.9µM
CN1CCN(c2nc3c(c(=O)n(C)c(=O)n3C)n2Cc2ccccc2)CC1	none (no result: Vaccinia Venus, VACV mCherry inh)
Cc1ccc(-c2csc(Nc3ccc(C(=O)O)cc3)[n+]2Cc2ccccc2)cc1	Pf growth 48h inconclusive, Pf growth 96h inconclusive
Cc1cc(C)cc(NC(=O)C(=O)NCCCN2CCOCC2)c1	Pf growth 48h inconclusive (no result: NS1 function inh)
O=C(c1ccc(Cl)c(S(=O)(=O)Nc2ccccc2C(=O)N2CCc3ccccc3C2)c1)N1CCc2ccccc2C1	HCV inhibitor inconclusive, NS1 function inh inconclusive, Pf growth 48h 10µM, Pf growth 96h inconclusive
COc1ccc2c(CC(=O)OCC(=O)Nc3cccc(S(N)(=O)=O)c3)coc2c1	none (no result: Vaccinia Venus, VACV mCherry inh)

Compound activity from PubChem BioAssay.
